# Screens: PubChem BioAssay, several laboratories
# SRC1 inh – inhibits human SRC1 coactivator | 360,000 tested, 0.12% active | Q15788 | inhibition, % at 3.6 µM | HEK293 GAL4-SRC1 luciferase reporter, luminescence | AID 588354;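 active = inhibition above the campaign mean plus 3 SD, with each screening campaign given its own cutoff, cut at about 60% in these data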
# NR2F2 inh – blocks human COUP-TFII nuclear receptor; inhibition, % at 8.6 µM; HEK293T NGFI-A luciferase reporter, luminescence; AID 686940; P24468; 370,000 tested, 0.7% active;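 active = inhibition above a per-plate cutoff, mean inhibition of test wells between control levels plus 3 SD, cut at about 38% in these data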;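 note: cells cotransfected with COUP-TFII expression vector driving the NGFI-A reporter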
# Target sequence (P24468 whole entry, looked up): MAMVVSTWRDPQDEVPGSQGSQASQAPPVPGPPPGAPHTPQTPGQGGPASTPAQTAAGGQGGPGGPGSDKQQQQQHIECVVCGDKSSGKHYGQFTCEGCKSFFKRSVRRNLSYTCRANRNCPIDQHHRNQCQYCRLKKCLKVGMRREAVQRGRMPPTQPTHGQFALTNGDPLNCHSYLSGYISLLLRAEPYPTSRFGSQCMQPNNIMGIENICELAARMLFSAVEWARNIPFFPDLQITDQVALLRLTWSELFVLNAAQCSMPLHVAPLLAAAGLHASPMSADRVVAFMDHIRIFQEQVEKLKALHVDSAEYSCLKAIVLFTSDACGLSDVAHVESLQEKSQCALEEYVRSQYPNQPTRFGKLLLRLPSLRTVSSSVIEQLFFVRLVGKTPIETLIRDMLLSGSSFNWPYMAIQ
# SRC2 inh – human SRC2 (NCOA2) inhibition | 370,000 tested, 0.17% active | Q15596 | inhibition, % at 9 µM | HEK293 GAL4-SRC2 luciferase reporter, luminescence;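 active = inhibition above the mean inhibition of all tested compounds plus 3 SD, set per campaign, cut at about 52% in these data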
# SRC3 inh – inhibitors of human steroid receptor coactivator 3 (SRC3) | Q9Y6Q9 | HEK293 GAL4-SRC3 luciferase reporter, luminescence | inhibition, % at 3.6 µM | 360,000 tested, 0.17% active;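 active = inhibition above a per-campaign cutoff, the mean of all compounds plus 3 SD, cut at about 60% in these data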;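 note: higher means less SRC3-driven luciferase light from the GAL4 reporter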
# Gli-Sufu block – antagonists of Gli-Sufu signaling; Sufu-KO-LIGHT fibroblasts, Gli luciferase reporter luminescence; inhibition, % at 5 µM; 340,000 tested, 0.74% active; AID 588413;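 active = inhibition above about 55%, limit read from the data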
# LRH-1 inv ag – suppresses constitutive activity of human LRH-1; O00482; HEK293T StAR-luciferase reporter, LRH-1 transfected, 24 h; inhibition, % at 3.6 µM; 360,000 tested, 0.13% active; AID 602396;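 active = inhibition above the mean inhibition of all tested compounds plus 3 SD, cut at about 73% in these data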
# Gli-Sufu confirm – confirmation of Gli-SUFU pathway antagonists; shares compounds with Gli-Sufu block; Sufu-KO-LIGHT cells, Gli luciferase reporter, luminescence; inhibition, % at 5 µM; 2,500 tested, 40% active;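 active = mean inhibition at 5 µM reaching about 45%, limit read from the data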
# Gli cytotox – counter-screen for Gli-SUFU antagonists: cytotoxicity; shares compounds with Gli-Sufu block; Sufu-KO-LIGHT cells cytotoxicity, ATP luminescence; cytotoxicity, % at 5 µM; 2,500 tested, 32% active; AID 651994;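 active = mean cytotoxicity at 5 µM above about 25%, limit read from the data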;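 note: cells exposed to compound overnight for roughly 16 to 18 hours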
# Wnt3a cs – counter-screen for Gli-SUFU antagonists: Wnt3a reporter inhibition; shares compounds with Gli-Sufu block; Wnt-LIGHT cells, Wnt3a-driven luciferase reporter, luminescence; 2,500 tested, 20% active; inhibition, % at 6.25 µM; AID 651995;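 active = mean inhibition above about 25%, limit read from the data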
# Numbers stand for hits; 0 = inactive; - = not tested or not shown. This is a sample that favours compounds with a hit; in the whole collection about 1.3% have one here.
SMILES,SRC1 inh,NR2F2 inh,SRC2 inh,SRC3 inh,Gli-Sufu block,LRH-1 inv ag,Gli-Sufu confirm,Gli cytotox,Wnt3a cs
CCN1/C(=C/C(C)=O)Sc2ccc(OC)cc21,0,0,0,0,0,0,-,-,-
CCCCCCCC[n+]1c(C)n(-c2ccccc2)c2ccc(NC(C)=O)cc21,0,0,0,0,76,0,78,31,0
CN(Cc1ccccc1)C(=O)c1cccc(NC(=O)Cc2ccc(NC(=O)C3CCCN(C(=O)CCc4ccccc4)C3)cc2)c1 (centres undefined),0,0,0,0,0,0,-,-,-
COc1ccc2[nH]c3c(NCCCOC(C)C)ncnc3c2c1,0,0,0,0,0,0,-,-,-
CCOc1ccc2[nH]c3c(N4CCN(C(=O)c5ccco5)CC4)ncnc3c2c1,0,0,0,0,60,0,50,0,0
COc1ccccc1CCNC(=O)c1ccc(C)o1,0,0,0,0,57,0,0,0,0
CCC(=O)Nc1cccc(C2=NOC3(C2)C[C@@H](C(N)=O)N(C(=O)COc2ccc(Cl)cc2)C3)c1 (some centres undefined),0,0,0,0,0,0,-,-,-
CSCCC(NC(=O)c1ccco1)C(=O)N1CC(C)OC(C)C1 (centres undefined),0,0,0,0,57.6,0,0,0,0
CCOc1ccc(OCc2ccc(C(=O)NC(C)(C)C)o2)cc1,0,0,0,0,0,0,0,0,0
CCCSc1nnc(-c2ccco2)n1C,-,0,0,-,-,-,-,-,-
Cc1ccc(S(=O)(=O)N2CCCC2C(=O)N2CCc3ccccc3C2)cc1C (centres undefined),-,0,0,-,-,-,-,-,-
Cc1cn2c(-c3ccncc3)nnc2s1,0,0,0,0,0,0,0,0,0
Cn1cc(/C=C/c2cc[n+](C)cc2)c2cc(F)ccc21,0,-,-,0,0,0,-,-,-
CCOC(=O)Nc1ccc2c(c1)N(C(=O)CN1CCN(C)CC1)c1ccccc1CC2,0,0,0,0,0,0,0,0,0
COC(=O)[C@H]1C[C@@]2(N3CCCCC3)c3ccccc3N(C(=O)OC(C)(C)C)[C@H]2N1C(=O)OC(C)(C)C,-,0,0,-,-,-,-,-,-
Cc1cccc(-n2nc(C(=O)c3ccco3)cc(-c3nc4ccccc4[nH]3)c2=N)c1,0,0,0,0,0,0,-,-,-
FC(F)Oc1ccc(-n2cc(-c3ccccc3)[n+]3c2CCCCC3)cc1,0,0,0,0,66,0,58,0,0
O=C1C(Cc2cccc([N+](=O)[O-])c2)SC(=Nc2ccccc2)N1c1ccccc1 (centres undefined),0,0,0,0,62,0,0,0,0
CN(C)C1=NC[C@H](Cc2ccccc2)N1CCCCc1ccccc1,0,0,0,0,0,0,0,28.9,0
Cc1cc(C)cc(NC(=S)N(CCN(C)C)C(C)c2cccnc2)c1 (centres undefined),0,0,0,0,0,0,0,0,0
CC(C)=CCC/C(C)=C/CNC(=O)C[C@H]1C[C@H](C(=O)N2CCCCC2)[C@@]2(C)c3[nH]c4cc(CCC(=O)N(C)C)ccc4c3CCN2C1=O,0,-,-,0,0,0,56.3,32.0,0
COC(=O)c1ccc2c(=O)n(CCCCCC(=O)NC3CCCCC3)c(=O)[nH]c2c1,-,0,0,-,-,-,-,-,-
CN(CCCOC(=O)c1cc2ccccc2o1)C1CN(Cc2cn(Cc3ccccc3Cl)nn2)S(=O)(=O)C1 (centres undefined),-,0,0,-,-,-,-,-,-
CN1CCCN(S(=O)(=O)c2ccc3c(c2)n(C)c(=O)c(=O)n3C)CC1,-,0,0,-,-,-,-,-,-
CCCC(=O)Nc1cc(C)c(NC(=O)c2ccccn2)cn1,0,0,0,0,59.5,0,0,0,0
SMILES,SRC1 inh,NR2F2 inh,SRC2 inh,SRC3 inh,Gli-Sufu block,LRH-1 inv ag,Gli-Sufu confirm,Gli cytotox,Wnt3a cs
Cc1ccccc1Nc1nc(NCc2ccco2)c2ccccc2n1,0,0,0,0,0,0,-,-,-
O=C(c1cc(COc2ccc3ncccc3c2)on1)N1CCCC(O)C1 (centres undefined),0,0,0,0,0,0,-,-,-
O=C(CSc1nc2ccccc2c(=O)n1-c1ccccc1)N1CCc2ccccc2C1,0,0,0,0,67,0,74,40,0
CCN(CC)S(=O)(=O)c1cccc(NC(=O)/C=C/c2cccc([N+](=O)[O-])c2)c1,0,0,0,0,0,0,0,0,0
O=C(NCc1ccco1)C1CCCN(S(=O)(=O)c2ccc([N+](=O)[O-])cc2)C1 (centres undefined),-,0,0,-,-,-,-,-,-
Cc1cc(C)cc(N(CC(=O)NC2CCC(C)CC2)S(=O)(=O)c2ccc(Cl)s2)c1 (centres undefined),-,0,0,-,-,-,-,-,-
CCn1c(C)c(C)c2cc(C(=O)NCCN3CCOCC3)ccc21,0,0,0,0,57.7,0,0,0,0
CN1C2=N[C@@H](c3ccc4ccccc4c3)CC(=O)N2/C(=C\c2ccccc2)[C@H]1c1ccccc1,-,0,-,-,-,-,-,-,-
CCCC(=O)NC(c1ccccc1Cl)c1ccc2cccnc2c1O (centres undefined),0,0,0,0,83,84,80,28,69
Cc1ccccc1OCc1nc2ccccc2c(=O)n1/N=C/c1ccco1,0,0,0,0,93.4,0,0,25.8,0
CCOc1ccccc1CNS(=O)(=O)c1ccc(-c2cnc(C3CC3)o2)cc1,0,0,0,0,0,0,55,59,0
COc1ccc(CCN2C(=O)CSC2c2ccc(OC)c(OC)c2)cc1OC (centres undefined),0,0,0,0,0,0,-,-,-
CCOc1ccccc1OCC(=O)Nc1nnc(C)s1,0,0,0,0,94,0,0,0,0
COc1ccc(N(CC(=O)Nc2ccc(C)cc2)S(=O)(=O)c2c(C)noc2C)cc1,0,0,0,0,0,0,-,-,-
Cc1ccc(Cl)cc1NC(=O)c1cc2ccccc2cc1O,0,0,0,0,61,0,71,26,56
CCO[C@H]1OC(C(=O)N2CCOCC2)=C[C@@H](C2CC2)[C@@H]1CCCO,0,0,0,0,99,0,0,0,0
S=C(NCCc1ccccc1)Nc1ccc(Cl)cc1Cl,0,0,0,0,65.3,0,0,0,0
C/C(=N/NC(=O)c1nnn(-c2nonc2N)c1-c1ccccc1)c1ccc2c(c1)OCO2,0,0,0,0,0,0,0,0,0
COc1ccc(/C=C/C(=O)C(C(N)=O)=C2SCCS2)cc1,0,0,0,0,0,0,-,-,-
COc1cccc(CNCCN2CCOCC2)c1OC,0,0,0,0,0,0,-,-,-
Cc1cn2c(-c3cccnc3)nnc2s1,0,0,0,0,0,0,-,-,-
CCc1nn(CCCC(=O)NCc2ccccc2Br)c(=O)c2cc3occc3n12,0,0,0,0,82,0,0,0,0
O=C(c1sccc1Cl)N1CCC(n2nnc3ncccc32)CC1,-,0,0,-,-,-,-,-,-
